{"source": "PubChem BioAssay (NCATS)", "key": {"[1]": {"biological_target": "Calcium and integrin-binding protein 1 (Homo sapiens) (UniProt Q99828)", "sequence (Q99828 whole entry, looked up)": "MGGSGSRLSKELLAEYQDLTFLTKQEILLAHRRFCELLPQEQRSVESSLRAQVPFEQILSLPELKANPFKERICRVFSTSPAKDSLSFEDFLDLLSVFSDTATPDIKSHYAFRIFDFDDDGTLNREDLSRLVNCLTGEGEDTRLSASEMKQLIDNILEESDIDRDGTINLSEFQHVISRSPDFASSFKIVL", "assay": "Primary qHTS for Identification of Calcium Integrin Binding Protein 1 (CIB1) Competitor (AID 1508620); also: potency is read from the fitted curve at half-maximal effect", "summary_of_the_method": "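Fluorescence polarization competition: CIB1-GST (1 uM final) preincubated with compound 15 min at room temperature, then FITC-labeled alphaIIb peptide (100 nM final) added for another 15 min. Polarization read at Ex 480/Em 540.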"}, "[2]": {"assay": "qHTS to identify inhibitors of the type 1 interferon - major histocompatibility complex class I in skeletal muscle: primary screen against the NCATS Mechanism Interrogation Plate v5.0 (MIPE) Libary (AID 1347411); also: nearly all actives have a fitted effect of over 65% in size; also: potency is read from the fitted curve at half-maximal effect", "summary_of_the_method": "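HLA-B HiBit myoblasts, dexamethasone-free medium + 4 ng/ml IFN-b, 24 h compound, 11-pt 1:3 from 46 uM final. Readout: Nano-Glo HiBiT lytic luminescence after 10 min lysis, RT.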"}, "[3]": {"biological_target": "Calcium and integrin-binding protein 1 (Homo sapiens) (UniProt Q99828)", "assay": "Confirmatory qHTS for Identification of Calcium Integrin Binding Protein 1 (CIB1) Competitor (AID 1508617); also: nearly all actives have a fitted effect of over 65% in size; also: potency is read from the fitted curve at half-maximal effect", "summary_of_the_method": "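Compounds at up to 114 uM final met 1 uM GST-tagged CIB1 for 15 min at room temperature (HEPES pH 7.4, 5 mM CaCl2). FITC-labelled alphaIIb peptide, 100 nM, added; polarization read after 15 min more.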"}, "[4]": {"biological_target": "Protein phosphatase 1D (Homo sapiens) (UniProt O15297)", "sequence (O15297 whole entry, looked up)": "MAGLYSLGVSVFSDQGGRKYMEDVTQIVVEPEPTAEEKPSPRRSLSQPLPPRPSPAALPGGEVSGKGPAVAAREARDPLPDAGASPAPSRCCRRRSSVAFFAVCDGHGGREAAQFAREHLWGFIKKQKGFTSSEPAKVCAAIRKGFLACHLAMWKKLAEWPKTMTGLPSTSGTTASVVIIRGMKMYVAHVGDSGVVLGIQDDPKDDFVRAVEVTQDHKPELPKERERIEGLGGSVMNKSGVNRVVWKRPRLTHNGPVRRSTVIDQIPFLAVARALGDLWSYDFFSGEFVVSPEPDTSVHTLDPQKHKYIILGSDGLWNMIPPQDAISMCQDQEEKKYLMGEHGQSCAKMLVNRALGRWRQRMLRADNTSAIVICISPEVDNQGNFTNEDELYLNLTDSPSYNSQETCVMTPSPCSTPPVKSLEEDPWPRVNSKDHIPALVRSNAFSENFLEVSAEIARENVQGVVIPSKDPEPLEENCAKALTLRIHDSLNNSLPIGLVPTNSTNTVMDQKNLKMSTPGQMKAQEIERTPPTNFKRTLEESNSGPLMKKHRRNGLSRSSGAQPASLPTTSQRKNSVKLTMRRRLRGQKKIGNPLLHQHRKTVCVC", "assay": "RapidFire Mass Spectrometry qHTS Assay for Modulators of WT P53-Induced Phosphatase 1 (WIP1) (AID 1347424);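 also: amount of dephosphorylated VEPPL-S-QETFS peptide product formed by WIP1; potency is read from the fitted curve at half-maximal effect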", "summary_of_the_method": "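Mass-spectrometric measurement of dephosphorylated peptide after a 5 min room-temperature reaction of 10 nM WIP1 with 2 uM phosphopeptide, following 1 h compound preincubation in 30 mM MgCl2 buffer.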"}, "[5]": {"assay": "Primary qHTS for inhibitors of La Crosse Virus (LACV) - induced cell death in SH-SY5Y cells (AID 1508616);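 also: top concentration of the series differs between compounds; higher means more rescue of cells from virus-induced death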", "excerpt": "Assay Provider: Karin Peterson Ph.D.\nNational Institute of Allergy and Infection Diseases, National Institute of Health\nLa Crosse Virus (LACV) is a California serogroup mosquito-borne arbovirus, family Peribunyaviridae, which is an endemic pathogen in North America and can induce a rare, life-threatening neurological disease in children. LACV was first isolated in the early 1960s, from a summer \"rural encephalitis\" case in La Crosse, Wisconsin, USA. Since then, LACV encephalitis cases have been found in more than twenty states, with most cases in the Mississippi and Ohio River basins. The life cycle of LACV is maintained between the vector, the eastern tree-hole mosquito Aedes triseriatus, and vertebrate hosts including eastern gray squirrels (Sciurus carolinensis) and chipmunks (Tamiasstriatus grinseus). […] Most LACV infections in humans are asymptomatic or induce mild clinical symptoms of fever, headache, lethargy and vomiting. However, in some cases LACV can cause severe neuroinvasive disease, including encephalitis, meningitis, and meningoencephalitis, requiring hospitalization. […]\n8. Detection; Luminescence; View […]\n6. Dispense 24 microL/well of ATPLite 1step Luminescence assay system (PerkinElmer). […]\n8. Read luminescence signal (Viewlux plate reader, PerkinElmer). […]"}, "[6]": {"assay": "Validation qHTS assay for inhibitors of Activation Induced Cytidine Deaminase (AID): UDG Counterscreen signal (AID 1347427)", "summary_of_the_method": "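Fluorescence at 560 nm excitation, 665 nm emission reports UDG signal after 250 mM NaOH (2x) addition and 30 min. Enzymes (AID 1 uM, UDG 2 U/mL, at 4/3x) preincubated 10 min with compound, then 4 h with 4x 250 nM DJC20/DJC23 substrate at room temperature.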"}, "[7]": {"biological_target": "Single-stranded DNA cytosine deaminase (Homo sapiens) (UniProt Q9GZX7)", "sequence (Q9GZX7 whole entry, looked up)": "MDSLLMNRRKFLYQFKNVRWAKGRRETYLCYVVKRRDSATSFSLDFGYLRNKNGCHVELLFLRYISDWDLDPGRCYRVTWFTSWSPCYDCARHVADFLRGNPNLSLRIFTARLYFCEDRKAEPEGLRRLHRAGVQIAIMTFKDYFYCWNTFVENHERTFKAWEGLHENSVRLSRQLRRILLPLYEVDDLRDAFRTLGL", "assay": "Validation qHTS assay for inhibitors of Activation Induced Cytidine Deaminase (AID): AID signal (AID 1347429)", "summary_of_the_method": "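AID+UDG coupled FRET deamination; cpds up to 114 uM final; DJC20/DJC23 substrate, 4 hr RT; NaOH stop, 30 min RT; read Ex 540/Em 590.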"}, "[8]": {"assay": "Primary qHTS for small molecule stabilizers of the endoplasmic reticulum resident proteome: Secreted ER Calcium Modulated Protein (SERCaMP) assay (AID 1508630)", "summary_of_the_method": "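The SH-SY5Y reporter protocol was run at 3 concentrations up to 38.3 uM (primary) or 11 concentrations (follow-up): 16 h compound, 100 nM thapsigargin for 4 h, then extracellular luciferase luminescence.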"}}, "note": "Inconclusive results are not listed. Entries that show only a call come without a potency. The source made the active and inactive calls. Calls follow the shape of the dose curve; as a rule, active = well fitted curve in the direction sought with a large enough effect; inconclusive = small, poorly fitted or top-dose-only effect, or another doubt; inactive = no such curve, though single readings can be large; an effect the other way counts as inactive or inconclusive.", "data": [{"smiles": "Cc1cccc(C#Cc2cc(F)cc(C#N)c2)n1", "values": [{"measurement": "Potency", "setting": "[1]", "value": "inactive"}]}, {"smiles": "CC(=O)Nc1cccc(-c2csc(Nc3cc(C)ccn3)n2)c1", "values": [{"measurement": "Potency", "setting": "[1]", "value": "inactive"}]}, {"smiles": "OC[C@H]1O[C@@H](OC/C=C/c2ccc(O)cc2)[C@H](O)[C@@H](O)[C@@H]1O", "values": [{"measurement": "Potency", "setting": "[1]", "value": "inactive"}]}, {"smiles": "CC(C)=CCCC1(C)C2CCC1(C)C(O)C2", "note": "(stereo unspecified)", "values": [{"measurement": "Potency", "setting": "[1]", "value": "inactive"}]}, {"smiles": "CC(=O)N[C@H]1[C@H](O[C@H]2CC[C@@]3(C)C(CC[C@]4(C)C3CC=C3C5CC(C)(C)CC[C@]5(C(=O)O)C(O)C[C@]34C)C2(C)C)O[C@H](CO[C@@H]2O[C@H](C)[C@H](O)[C@H](O)[C@H]2O[C@@H]2OC[C@@H](O)[C@H](O)[C@H]2O)[C@@H](O)[C@@H]1O", "note": "(stereo partly specified)", "values": [{"measurement": "Potency", "setting": "[1]", "value": "inactive"}]}, {"smiles": "CC#C[C@@H](CC(=O)O)c1ccc(OCc2cccc(-c3ccc(C(F)(F)F)cc3)c2)cc1", "values": [{"measurement": "Potency", "setting": "[2]", "value": "inactive"}, {"measurement": "Potency", "setting": "[1]", "value": "inactive"}]}, {"smiles": "CC(C)Nc1nc(Nc2ccccc2)nc(-c2ccccc2)n1", "values": [{"measurement": "Potency", "setting": "[1]", "value": "inactive"}]}, {"smiles": "Cc1onc(-c2ccccc2)c1C(=O)N1CCN(c2ccc([N+](=O)[O-])cc2Cl)CC1", "values": [{"measurement": "Potency", "setting": "[1]", "value": "inactive"}]}, {"smiles": "N#Cc1ccc(Nc2nc(-c3ccc(O)cc3O)cs2)cc1C(F)(F)F", "values": [{"measurement": "Potency", "setting": "[3]", "value": "50.1 µM (active)"}]}, {"smiles": "Oc1cccc(C2NC(=S)Nc3cccc(F)c32)c1", "note": "(stereo unspecified)", "values": [{"measurement": "Potency", "setting": "[1]", "value": "inactive"}]}, {"smiles": "COc1cc(S(C)(=O)=O)ccc1Nc1nc2ccc(-c3ccc(NC(=O)[C@H](C)c4ccc(F)cc4)cc3)cn2n1", "values": [{"measurement": "Potency", "setting": "[2]", "value": "inactive"}, {"measurement": "Potency", "setting": "[1]", "value": "inactive"}]}, {"smiles": "CCCCNc1ncc(-c2ccc(CN3CCOCC3)cn2)c(NC2CCC(O)CC2)n1", "note": "(stereo unspecified)", "values": [{"measurement": "Potency", "setting": "[2]", "value": "inactive"}, {"measurement": "Potency", "setting": "[1]", "value": "inactive"}]}, {"smiles": "CN1CCN(S(=O)(=O)c2ccc(-c3cnc(N)c(C(=O)Nc4cccnc4)n3)cc2)CC1", "values": [{"measurement": "Potency", "setting": "[1]", "value": "inactive"}]}, {"smiles": "CCn1c(N)c(C(=O)NC)c(=O)c2ccc(C#CC(C)(O)COC)nc21", "note": "(stereo unspecified)", "values": [{"measurement": "Potency", "setting": "[2]", "value": "inactive"}, {"measurement": "Potency", "setting": "[1]", "value": "inactive"}]}, {"smiles": "NC(=O)c1cccc2[nH]c(-c3ccc(C4CCCN4)cc3F)nc12", "note": "(stereo unspecified)", "values": [{"measurement": "Potency", "setting": "[1]", "value": "inactive"}]}, {"smiles": "C1=C/COCc2cc(ccc2OCCN2CCCC2)Nc2nccc(n2)-c2cccc(c2)COC/1", "values": [{"measurement": "Potency", "setting": "[2]", "value": "2.34 µM (active)"}, {"measurement": "Potency", "setting": "[1]", "value": "inactive"}]}, {"smiles": "COC1C=C(C)C(O)(CO)C2(C)CCCC(C)(C)C12", "note": "(stereo unspecified)", "values": [{"measurement": "Potency", "setting": "[1]", "value": "inactive"}]}, {"smiles": "CCC/C=C/C=C/C1CC(O)C2(O)C(=O)OCC12", "note": "(stereo unspecified)", "values": [{"measurement": "Potency", "setting": "[1]", "value": "inactive"}]}, {"smiles": "COCCCNC(=O)c1ccc(Cn2c(=O)c3ccccc3n(Cc3ccc(C(C)C)cc3)c2=O)cc1", "values": [{"measurement": "Potency", "setting": "[1]", "value": "inactive"}]}, {"smiles": "CCC1C(=O)N(C)c2cnc(Nc3ccc(C(=O)NC4CCN(C)CC4)cc3OC)nc2N1C1CCCC1", "note": "(stereo unspecified)", "values": [{"measurement": "Potency", "setting": "[3]", "value": "inactive"}]}, {"smiles": "O=C(O)CSc1cc(NS(=O)(=O)c2ccc(Br)cc2)c2ccccc2c1O", "values": [{"measurement": "Potency", "setting": "[3]", "value": "12.6 µM (active)"}, {"measurement": "Potency", "setting": "[1]", "value": "44.7 µM (active)"}]}, {"smiles": "CNc1cc2[nH]c(=O)n(-c3ccc(NC(=O)NS(=O)(=O)c4ccc(Cl)s4)cc3)c(=O)c2cc1F", "values": [{"measurement": "Potency", "setting": "[1]", "value": "inactive"}]}, {"smiles": "O=C(O)CCc1nccc2c1[nH]c1ccccc12", "values": [{"measurement": "Potency", "setting": "[1]", "value": "inactive"}]}, {"smiles": "Oc1cccc(-c2c3nc(c(-c4cccc(O)c4)c4ccc([nH]4)c(-c4cccc(O)c4)c4nc(c(-c5cccc(O)c5)c5ccc2[nH]5)CC4)C=C3)c1", "values": [{"measurement": "Potency", "setting": "[4]", "value": "1.58 µM (active)"}, {"measurement": "outcome", "setting": "[5]", "value": "inactive"}]}, {"smiles": "c1cc(-c2cnn3cc(-c4ccc(N5CCNCC5)cc4)cnc23)c2cccnc2c1", "values": [{"measurement": "Potency", "setting": "[1]", "value": "inactive"}]}, {"smiles": "NCCCC(=O)O", "values": [{"measurement": "outcome", "setting": "[6]", "value": "inactive"}, {"measurement": "outcome", "setting": "[7]", "value": "inactive"}, {"measurement": "outcome", "setting": "[8]", "value": "inactive"}]}, {"smiles": "COc1ccc([C@H](Cc2ccncc2)c2ccccc2)cc1OC1CCCC1", "values": [{"measurement": "Potency", "setting": "[1]", "value": "inactive"}]}, {"smiles": "O=S(=O)(N[C@H]1CCCC[C@@H]1N1CCOCC1)c1ccc(Cl)cc1", "values": [{"measurement": "Potency", "setting": "[1]", "value": "inactive"}]}, {"smiles": "Cn1sc(=O)n(Cc2ccccc2)c1=O", "values": [{"measurement": "Potency", "setting": "[3]", "value": "7.94 µM (active)"}, {"measurement": "Potency", "setting": "[1]", "value": "8.91 µM (active)"}]}, {"smiles": "C=CC(=O)N1CCN(C(=O)CNc2cc(-c3ccccc3Cl)c(Cl)cc2OC)CC1", "values": [{"measurement": "Potency", "setting": "[1]", "value": "inactive"}]}, {"smiles": "O=C(c1ccccc1)c1c(O)cc(O)cc1O[C@@H]1O[C@H](CO)[C@@H](O)[C@H](O)[C@H]1O", "values": [{"measurement": "Potency", "setting": "[3]", "value": "inactive"}]}, {"smiles": "CCN(CCNC(=O)Nc1ccccc1Br)c1cccc(C)c1", "values": [{"measurement": "Potency", "setting": "[1]", "value": "inactive"}]}, {"smiles": "Cn1cc(-c2cnn3c(N)c(Br)c([C@@H]4CCCNC4)nc23)cn1", "values": [{"measurement": "Potency", "setting": "[1]", "value": "inactive"}]}, {"smiles": "CCOc1ccc(-n2c(C(C)N(Cc3cccnc3)C(=O)Cc3ccc(F)c(C(F)(F)F)c3)nc3ncccc3c2=O)cc1", "note": "(stereo unspecified)", "values": [{"measurement": "Potency", "setting": "[1]", "value": "inactive"}]}, {"smiles": "C=C1C(=O)O[C@H]2/C=C(/C)[C@@H](OC(C)=O)C/C=C(\\C)C[C@@H](OC(=O)/C(=C/C)COC(=O)/C(=C/C)CO)[C@@H]12", "values": [{"measurement": "Potency", "setting": "[1]", "value": "inactive"}]}, {"smiles": "O=C(CSc1nc2ccccc2c(=O)n1-c1ccccc1)Nc1ccc2c(c1)CCC2", "values": [{"measurement": "Potency", "setting": "[1]", "value": "inactive"}]}]}
